Giardia FBPA inh: Giardia lamblia aldolase inhibition; A8B2U2; purified Giardia FBPA; Potency, µM (series often up to 59.6 µM), most hits filed as inhibitors; hit rate 0.71% among 290,000; AID 2451; note: nearly all actives have a fitted effect of over 55% in size
Target sequence (A8B2U2 whole entry, looked up): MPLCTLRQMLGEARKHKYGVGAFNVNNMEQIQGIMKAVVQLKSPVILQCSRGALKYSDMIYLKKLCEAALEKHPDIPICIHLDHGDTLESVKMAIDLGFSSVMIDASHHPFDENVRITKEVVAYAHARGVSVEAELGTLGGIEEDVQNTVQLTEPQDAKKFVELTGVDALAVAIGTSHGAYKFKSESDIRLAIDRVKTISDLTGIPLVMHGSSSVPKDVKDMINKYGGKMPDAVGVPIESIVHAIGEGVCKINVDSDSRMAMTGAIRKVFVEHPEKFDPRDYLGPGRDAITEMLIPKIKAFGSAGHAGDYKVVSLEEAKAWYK
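40 nM FBPA preincubated 10 min at RT with compound (up to 57.5 uM final), then substrate plus GAPDH/TPI/NAD/arsenate coupling and diaphorase/resazurin added. Fluorescence read after 20 min at RT, 525/598 nm.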
TbPYK inhibitor: inhibitors of Trypanosoma brucei pyruvate kinase; hit rate 0.12% among 410,000; Potency, µM (titrated, usually from 76.8 µM), actives largely listed as inhibitors; TbPYK enzyme, Kinase-Glo Plus ATP luminescence, 45 min; note: nearly all actives have a fitted effect of over 50% in size
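Assay buffer: 50 mM TEA pH 7.2, 100 mM KCl, 10 mM MgCl2, 0.05% BSA, 0.01% Tween-20. Pyruvate kinase from T. brucei plus substrate met compound, then ADP (130 uM final). Luminescence was read post 45 min RT.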
CHX counter: affects cycloheximide protein synthesis inhibition readout, counter-screen | max response, % | hit rate 12% among 300,000 | cell reporter, cycloheximide protein synthesis inhibition counterscreen | AID 2314; in the data active = max response mostly above about 13%, no sharp cut-off; inactive = mostly below about 14%; note: read at 38.3 µM for the half of the compounds with a filed dose
Shiga inhibitor: blocks Shiga toxin action in Vero cells | hit rate 9.2% among 290,000 | inhibition, % at 38.7 µM | Vero cells, Shiga toxin protein synthesis inhibition reporter; in the data active = inhibition mostly above about 28%, no sharp cut-off; inactive = mostly below about 43%
LmPK inh: blocks Leishmania mexicana pyruvate kinase activity; Q27686; purified LmPK, Kinase-Glo ATP luminescence, 1 h; Potency, µM (highest dose often 57.5 µM), hits mostly inhibitors; hit rate 0.37% among 290,000
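Pyruvate kinase activity monitored as ATP production (luciferase luminescence). Conditions: 0.1 nM enzyme, 0.5 mM PEP, 0.1 mM ADP, 1 h, RT; normalized against uninhibited and no-enzyme wells.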
Sm TGR block: blocks Schistosoma mansoni thioredoxin glutathione reductase; Q962Y6; purified TGR, DTNB reduction, TNB absorbance 405 nm; Potency, µM (series often up to 114 µM), usual class: inhibitors; hit rate 3% among 360,000; note: nearly all actives have a fitted effect of over 60% in size
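Kinetic colorimetric format: TGR-catalysed, NADPH-driven DTNB reduction monitored via TNB absorbance. Enzyme dispensed at 20 nM; compound exposure 15 min at room temperature before reaction start.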
Numbers stand for hits; i = inactive; ? = inconclusive; nt = not tested or not shown; [ ] = remark or other dose. This is one part of a sample in which hits are shown more often than they occur. Unless noted, calls come from the whole dose curve; as a rule, active = well fitted curve in the direction sought with a large enough effect; inconclusive = small, poorly fitted or top-dose-only effect, or another doubt; inactive = no such curve, though single readings can be large; an effect the other way counts as inactive or inconclusive.

SMILES	Giardia FBPA inh	TbPYK inhibitor	CHX counter	Shiga inhibitor	LmPK inh	Sm TGR block
O=C(O)/C=C/c1cnn(-c2ccccc2)c1	i	i	21	i	?	i
COc1cc(/C=N/NC(=Nc2ccc(C)cc2)c2nc3ccccc3s2)ccc1O	i	i	42	100	i	i
COc1ccc(Cl)cc1NC(=O)C1CCCO1 (stereo not drawn)	i	i	i	i	i	i
c1ccc(COc2ccc(OCCOCCn3cncn3)cc2)cc1	i	i	57	80	i	i
Nc1ccccc1C(=O)N1O[C@@H]2C=C[C@H]1CC2	nt	i	nt	nt	nt	nt
CC(=O)Nc1cccc(CCc2nc3ccccc3[nH]2)c1	i	i	22.8	nt	i	i
COc1cc(/C=N/Nc2ncc(C(F)(F)F)cc2Cl)cc(OC)c1O	i	i	i	i	i	i
O=C(NCCc1ccc(Cl)cc1)c1ccc2c(c1)OCCO2	i	i	42	nt	i	i
CCn1c(-c2cccnc2Cl)nc2cc(Cl)c(Cl)cc21	i	i	40	78	i	i
CC[C@H](C)[C@H](NC(=O)[C@@H](NC(=O)[C@@H](CC(=O)NO)Cc1ccccc1)[C@@H](C)CC)C(=O)O	i	nt	i	i	nt	nt
Cc1cccc(NC(=S)NC(=O)c2oc3ccccc3c2C)n1	i	i	38	56	i	i
Cc1ccc(SCCNCc2ccco2)cc1	?	i	14	i	i	i
Cc1cccc(OCC(=O)NCc2ccc3c(c2)CCN3C(=O)c2ccccc2)c1	nt	i	nt	nt	nt	i
O=C(CCNc1cccc(F)c1)c1cccc([N+](=O)[O-])c1	i	i	i	i	i	0.282µM
Cc1ccccc1OCc1nnc2c3cnn(C)c3ncn12	i	i	39	i	i	i
CC(C)=NNc1nc(-c2ccc([N+](=O)[O-])cc2)cs1	i	i	22.0	18.3	i	i
CCN1/C(=C/C=C/C=C/C=C/c2sc3ccccc3[n+]2CC)Sc2ccccc21	?	?	i	i	i	40µM
CCOC(=O)C1CCCN(C(=S)Nc2cccc(Cl)c2)C1 (stereo not drawn)	i	i	i	i	i	i
CC[n+]1c(/C=C2\Sc3ccccc3N2C)ccc2cccc(C)c21	i	i	i	i	i	nt
CCC1CCCCN1S(=O)(=O)c1cc2c(cc1C)NC(=O)CO2 (stereo not drawn)	nt	i	nt	nt	nt	i
COc1ccc(CNC(=O)c2ccccc2NC(=O)C2=C(C)OCCS2)cc1	nt	i	nt	nt	nt	nt
COc1ccc(CCNC(=O)c2cc3c(=O)n(C)c4cc(Cl)ccc4c3s2)cc1OC	nt	i	nt	nt	nt	i
COC(=O)/C=C/C(=O)Nc1cccnc1	i	i	i	i	i	i
CC(C)OC(=O)CSc1nc2cc3c(cc2cc1C#N)OCO3	i	i	i	i	i	i
O=C(CNC(=O)c1sc2ccccc2c1Cl)NC1CC1	nt	i	13	i	i	i
SMILES	Giardia FBPA inh	TbPYK inhibitor	CHX counter	Shiga inhibitor	LmPK inh	Sm TGR block
c1ccn2c(c1)nc1c2nc2ccccn21	i	i	i	i	i	i
Cc1ccc2nc(Cc3ccc(N)cc3)[nH]c2c1	?	i	19.7	75.3	i	i
Cc1cc(C(=O)NC2CCCc3c2cnn3-c2cc(F)cc(F)c2)nn1C (stereo not drawn)	nt	i	i	25	i	i
Cc1cc(C=C2C(=O)N(C)C(=O)N(C)C2=O)c(C)n1-c1ccccc1	i	i	25	53	i	i
CCOc1ccc(Nc2oc(-c3ccc(COc4ccc(OC)cc4)o3)nc2C#N)cc1	nt	i	nt	nt	nt	i
O=C1c2oc3ccc(Cl)cc3c(=O)c2C(c2ccccn2)N1CCCN1CCOCC1 (stereo not drawn)	i	i	i	i	i	13µM
COC(=O)CN1C(=O)C(C)(C)c2cc(S(=O)(=O)Nc3ccc(Br)cc3F)ccc21	nt	i	nt	nt	nt	i
O=C(CN(c1ccc(F)cc1)S(=O)(=O)c1ccc2c(c1)OCCO2)Nc1ccc2c(c1)OCO2	i	i	i	i	i	i
CCc1cccc(NC(c2nnc(-c3ccccc3)o2)c2ccc(F)cc2Cl)c1 (stereo not drawn)	nt	i	nt	nt	nt	i
Cc1nn(C)c2c1c(C(F)(F)F)cc(=O)n2C(C)C(=O)NCCc1ccc(Cl)cc1 (stereo not drawn)	nt	i	nt	nt	nt	i
NC(=S)Nc1ccc2cn[nH]c2c1	i	i	i	i	i	i
Brc1ccc(OCCCOc2cccc3cccnc23)cc1	i	i	i	nt	i	i
C=CCc1ccccc1OCC(O)CNC(C)C (stereo not drawn)	i	i	i	i	i	25µM
CC1(C)OC(=O)C2=C(C[C@@H](C3CCCCC3)O[C@H]2c2ccccc2)O1	nt	i	nt	nt	nt	nt
COc1ccccc1C1=NC(c2ccc(C)cc2)N=C1C (stereo not drawn)	i	i	39	131	i	i
CC(=O)c1cccc(OCc2cc(C(=O)N3CC4C[C@@H]5CC3C[C@H](C4)C5)no2)c1	nt	i	29	i	i	32µM
N#C/C(=N\Nc1ccc(Cl)cc1)C(=O)c1ccsc1	i	i	31	53	i	i
OCc1cn(-c2ccccc2)nc1-c1ccco1	i	i	i	i	i	i
OCCN1CCN(C(c2ccccc2Cl)c2sc3nc(-c4ccco4)nn3c2O)CC1 (stereo not drawn)	nt	i	nt	nt	nt	i
Cc1ccc(-c2csc(=S)n2CC(=O)OCC(=O)NCc2ccco2)cc1	i	i	i	i	i	40µM
C/C(=N\NC(=S)NCc1ccccc1)c1cccs1	i	i	35	135	i	i
Cc1cccc(NC(=O)C2CCCN(S(=O)(=O)c3c(C)n[nH]c3C)C2)c1 (stereo not drawn)	nt	i	nt	nt	nt	i
CC1(C)O[C@@H]2O[C@H]([C@H](O)CO/N=C3/[C@H]4O[C@@H]4[C@@H](O)[C@H]4[C@H]3CCn3c(=O)n(-c5ccccc5)c(=O)n34)[C@@H](O)[C@@H]2O1	i[12.9 µM]	nt	nt	nt	nt	nt
CCCCc1cc(=O)oc2cc(OCC(=O)Nc3ccccn3)ccc12	nt	i	40	98	i	i
O=C(Nc1cccc(-c2cn3ccccc3n2)c1)c1cnccn1	i	i	i	i	i	i
SMILES	Giardia FBPA inh	TbPYK inhibitor	CHX counter	Shiga inhibitor	LmPK inh	Sm TGR block
C/C(=N/OC(=O)c1ccc(C)cc1)c1cccs1	i	?	33	123	10µM	i
O=C(COC(=O)C12CC3CC(CC(O)(C3)C1)C2)NCc1ccco1	nt	nt	i	i	nt	nt
O=C(Nc1nnc(SCc2cc(=O)n3cc(Cl)ccc3n2)s1)c1cccc(F)c1	nt	i	nt	nt	nt	i
Cc1ccc(/C(=C\CN2CCCC2)c2cccc(/C=C/C(=O)O)n2)cc1	nt	i	nt	nt	nt	nt
Cc1ccc(CNC(=O)C2CC3Cn4c(nc5cc6ccccc6cc54)C3N2C)o1 (stereo not drawn)	i	i	i	i	i	45µM
Cc1ccnc(NC(=O)c2cccc(S(=O)(=O)N3CCCC3)c2)c1	nt	i	25	i	i	i
O=C(C1CC(c2ccc(F)cc2)=NO1)N1CCc2ccccc2C1 (stereo not drawn)	i	i	i	i	i	i
CCNC(=O)COc1ccc(CC)cc1	i	i	25	46	i	i
CCOC(=O)c1nnc2c(-c3ccc(Cl)cc3)c(C)nn2c1C	nt	i	nt	nt	nt	i

Compound activity deposited in PubChem by National Center for Advancing Translational Sciences (NCATS).
